We go through twelve compounds from PubChem BioAssay (NCATS).

The test can be described thus: qHTS Assay for Lipid Storage Modulators (AID 1519). As to activity change, negative = inhibition: % is scaled to controls: 0 for no effect and ±100 for the full control effect. The conditions noted are these: Drosophila S3 cells, BODIPY lipid droplet/cell ratio, laser cytometry, cells loaded with oleic acid. From the text:
NIH Molecular Libraries Probe Production Centers Network [MLPCN]
NIH Chemical Genomics Center [NCGC]
Assay Submitter (PI): Beller, Mathias; Max-Planck-Institut fur Biophysikalische Chemie
NCGC Assay Overview: Storing lipids as a reservoir for energy or the anabolism of elementary metabolites is a common feature of probably all cells and is conserved from bacteria to humans. The universal cellular lipid storage organelle is the so-called lipid storage droplet (LD). Although ubiquitous, LDs share a simple structure composed of a hydrophobic core that harbors the storage lipids, which is shielded by a droplet-specific phospholipid monolayer to which proteins are attached. The current model of LD biogenesis involves an incorporation of the lipid core into the membrane leaflets of the endoplasmic reticulum (ER) followed by a subsequent budding-like maturation of a LD, which ultimately pinches off. Once released, LD volume can increase by localized lipogenesis or fusion of existing droplets. Storage lipids are re-mobilized enzymatically by lipase activity. Lipase regulation in the adipocyte is heavily studied and involves multiple components including catecholamine signaling, the LD-associated proteins Perilipin and comparative gene identification-58 (CGI-58) and at least two lipases named hormone sensitive lipase (HSL) and adipocyte triglyceride lipase (ATGL). LD regulation outside of the adipocyte is poorly understood and only few components are known. However, there is an urgent need to learn more about ectopic fat depots as mislocalized storage of lipids, for example in the liver or muscle, is an eminent health problem associated with insulin resistance or the metabolic syndrome. We developed a laser-scanning cytometer assay to enable 1,536-well screening and combined the results of the small molecules screen with an RNAi database based on lipid storage.
NCGC Assay Protocol Summary:
We dispensed 4 uL of cells at 1.25 x 10^6 cells/mL into LoBase Aurora COC 1,536-well plates (black walled, clear bottom) with a bottle-valve solenoid-based dispenser (Aurora) to obtain 5,000 cells/well. Triacsin C (Sigma-Aldrich T-4540), an inhibitor of long-chain fatty acyl CoA synthetase that blocks synthesis of triglycerides, was used as a positive control for lipid under-storage. A total of 23 nL of compound solution of different concentrations were transferred to the assay plates using a Kalypsys pin tool equipped with a 1,536-pin array containing 10-nL slotted pins (FP1S10, 0.457-mm diameter, 50.8 mm long; V&P Scientific). One microliter of oleic acid (400 uM) was added, and the plate was lidded with stainless steel rubber gasket lined lids containing pinholes. […] Fluorescence was detected by excitation of the fluorophores with a 488-nm laser on an Acumen Explorer (TTP Lab Tech). The total intensity in channel 1 (500-530 nm) reflected lipid droplet accumulation. […] The ratio of the total intensity in PMT channel 1 over total intensity of channel 3 was also calculated. Percent activity was computed relative to an internal control (100% inhibited lipid droplet deposition due to the presence of 20 uM Triacsin C), which was added to 32 wells/plate.

Setting [1] is: measured here: cell count channel max response.
Setting [2] is: measured here: lipid channel max response.

Where “and” joins values, the source holds several entries; their conditions need not be identical. Equal values may be shown once. Results filed as inconclusive are left out. Calls of active or inactive are those of the source. Calls follow the shape of the full dose curve.

Consider `Cc1c(Cl)cccc1Nc1ccccc1C(=O)O`, for which the activity change, negative = inhibition (at 25.7 µM (top of the series)) was -0.93% (inactive). In addition, the max response was -6.86% under setting [1] and -11.8% under setting [2].

Turning to `Nc1ccc(S(=O)(=O)Nc2ccc(Cl)nn2)cc1`, the activity change, negative = inhibition by setting is: (at 25.7 µM (top of the series)) 0.129% (inactive); (at 57.5 µM (top of the series)) 9.01% (inactive). For the same compound, the max response is 5.02% and 19.5% under setting [1]; 5.1% and 34.7% under setting [2].

On to `CC1=C(CC(=O)O)c2cc(F)ccc2/C1=C\c1ccc(S(C)=O)cc1` (stereo not given), for which the activity change, negative = inhibition (at 25.7 µM (top of the series)) is -0.955% (inactive). For the same compound, the max response is -8.73% under setting [1] and -7.15% under setting [2].

For the compound `CN(C)CCC=C1c2ccccc2CCc2ccccc21`, the activity change, negative = inhibition was -5.26% (inactive) (at 25.7 µM (top of the series)); -0.124% (inactive) and 0.255% (inactive) (at 57.5 µM (top of the series)). Also, the max response under setting [1] is -13.5% and 9.92% and -13.3%; the max response under setting [2] was -18.6% and 12.5% and -14.8%.

On to `CCCCN(CCCC)CCCOC(=O)c1ccc(N)cc1`, for which the activity change, negative = inhibition (at 25.7 µM (top of the series)) was -3.3% (inactive) and the activity change, negative = inhibition (at 57.5 µM (top of the series)) was 6.89% (inactive). Further, the max response by setting is: under setting [1], -6.51% and -0.907%; under setting [2], -7.52% and 11.8%.

For the compound `c1ccc2c(CC3=NCCN3)cccc2c1`, the activity change, negative = inhibition reads like this: (at 25.7 µM (top of the series)) -0.324% (inactive); (at 57.5 µM (top of the series)) 4.27% (inactive). Further, the max response is, setting by setting: under setting [1], -14.5% and 1.91%; under setting [2], -13.5% and 9.6%.

For `CN(C)CCOC(C)(c1ccccc1)c1ccccn1` (stereo not given), where the note is “at 57.5 µM (top of the series)”, the activity change, negative = inhibition is 3.29% (inactive). Moreover, the max response runs as follows: under setting [1], -15.9%; under setting [2], -9.47%.

As for `CC(CN(C)C)CN1c2ccccc2CCc2ccccc21` (stereo not given), where the note is “at 57.5 µM (top of the series)”, the activity change, negative = inhibition is 8.3% (inactive) and -0.445% (inactive). In addition, the max response is -4.41% and -13% under setting [1]; 4.99% and -13.2% under setting [2].

Turning to `CC(C)(C(=O)O)c1ccc(C(O)CCCN2CCC(C(O)(c3ccccc3)c3ccccc3)CC2)cc1` (stereo not given), the activity change, negative = inhibition (at 57.5 µM (top of the series)) was 2.57% (inactive) and -0.0758% (inactive). Moreover, the max response under setting [1] was 23% and -17.7%; the max response under setting [2] is 28% and -18.6%.

Turning to `C=Cc1c(C)c2cc3[nH]c(cc4nc(cc5nc(cc1[nH]2)C(C)=C5CCC(=O)O)C(CCC(=O)O)=C4C)c(C)c3C=C`, where the note is “at 57.5 µM (top of the series)”, the activity change, negative = inhibition is 12.2% (inactive). Also, the max response reads like this: under setting [1], 1.69%; under setting [2], 21.3%.

For `O=C1NS(=O)(=O)c2ccccc21`, under “at 57.5 µM (top of the series)”, the activity change, negative = inhibition is 6.8% (inactive). For the same compound, the max response reads like this: under setting [1], 18.3%; under setting [2], 29.2%.

In the case of `Cc1cc(N)c2ccccc2[n+]1CCCCCCCCCC[n+]1c(C)cc(N)c2ccccc21`, under “at 57.5 µM (top of the series)”, the activity change, negative = inhibition is -10.5% (inactive). For the same compound, the max response under setting [1] is -7.09% and the max response under setting [2] was -16.4%.
